The nature of assay [1]: Cellular Toxicity (caspase-3) Hek293 (AID 664).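 Note: cells exposed to compound for 16 h at 37 °C before readout.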 The note with it: HEK293 caspase-3 activation, DMSO = 0%, 100 µM tamoxifen = 100%; at 92.2 µM (top of the series). The essentials:
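qHTS, HEK293 (human embryonic kidney), 16 h cpd exposure in complete medium. Caspase-3/7 activation = luminescence increase; normalized to DMSO/100 uM tamoxifen; Hill-fit AC50.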

A short description of assay [2]: Cellular Toxicity (caspase-3) N2a (AID 665).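 Note: compound exposure lasted 16 h at 37 °C before readout.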 The essentials:
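Caspase-3/7 activation, measured as increased luminescence from aminoluciferin release, is quantified in mouse N2a cells exposed to compounds for 16 h. Values are normalized to DMSO and 10 uM staurosporine, with AC50 derived by Hill modelling.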

Assay [3] is described as follows: Cellular Toxicity (caspase-3) NIH 3T3 (AID 666).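 Note: caspase signal read after 16 h compound exposure; 0% = DMSO basal and 100% = 100 µM tamoxifen stimulation.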 In outline:
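Cells were plated at 1000 per well and incubated 5 hr at 37°C, then compound was added for 16 hr. Caspase-Glo 3/7 reagent followed for 20 min at room temperature before luminescence was read.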

A short description of assay [4]: Cellular Toxicity (caspase-3) Renal Proximal Tubule (AID 667).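 Note: cells exposed to compound for 16 hours at 37 °C before detection; 0% = DMSO basal and 100% = 10 µM staurosporine.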 The essentials: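 In qHTS format, rat primary proximal tubule cells seeded at 1000 per well are exposed to compounds for 16 hours at 37 °C. An increase in Caspase-Glo 3/7 luminescence indicates caspase activation.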
Assay [5] deals with Cytochrome P450 3A4 (Homo sapiens) (UniProt P08684). As to the kind of experiment: qHTS Assay for Inhibitors and Substrates of Cytochrome P450 3A4 (AID 884). Note: nearly all actives have a fitted effect of over 50% in size. Note: potency is the fitted concentration of half-maximal effect. The essentials: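 Luminescent readout of luciferin produced by CYP3A4 (20 nM) dealkylation of Luciferin-PPXE, 25 uM (its KM). NADPH-driven reaction ran 60 min at RT after 10 min compound preincubation; data scaled to 57 uM ketoconazole as 100% inhibition.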
Cytochrome P450 3A4 (Homo sapiens), sequence (P08684 whole entry, looked up): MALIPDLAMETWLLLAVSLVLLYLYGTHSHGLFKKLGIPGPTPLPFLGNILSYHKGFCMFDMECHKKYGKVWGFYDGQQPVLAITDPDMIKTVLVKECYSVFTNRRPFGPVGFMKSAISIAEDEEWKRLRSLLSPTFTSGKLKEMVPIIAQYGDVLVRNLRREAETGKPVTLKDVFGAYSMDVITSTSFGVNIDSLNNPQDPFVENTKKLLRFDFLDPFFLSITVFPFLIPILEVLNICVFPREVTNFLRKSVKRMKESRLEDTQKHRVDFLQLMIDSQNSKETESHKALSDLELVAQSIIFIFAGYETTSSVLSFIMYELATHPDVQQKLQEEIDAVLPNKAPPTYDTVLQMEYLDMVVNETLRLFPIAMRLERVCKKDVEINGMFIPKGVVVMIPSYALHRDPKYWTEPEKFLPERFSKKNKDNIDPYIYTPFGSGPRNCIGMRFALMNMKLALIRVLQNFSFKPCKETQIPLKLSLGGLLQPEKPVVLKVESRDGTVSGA

Assay [6] has the same target. Briefly: qHTS Assay for Activators of Cytochrome P450 3A4 (AID 885). Note: nearly all actives have a fitted effect of over 65% in size. In outline:
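Activators are scored by enhanced luminescence from CYP3A4 conversion of luciferin-PPXE (25uM, equal to KM) to luciferin, after 60 min at RT with an NADPH-regenerating system.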
For orientation: In qHTS, concentration-response curves come from the screen itself.

Assay [7] can be described thus: MultiTox-Fluor Cytotoxicity Assay - LYMP1-001 - Dead Cells (AID 946).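 Note: 0% = DMSO and 100% = tetraoctylammonium bromide.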 The essentials: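 Seed 2500 LYMP1-001 cells/well, incubate 5 hr at 37 C; add compound, 16 hr at 37 C; add MultiTox-Fluor reagent, 60 min RT; read dead-cell fluorescence Ex/Em=485/520. Normalize to DMSO and 15 uM tetraoctylammonium bromide.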
Assay [8] in a line: Cell Viability - LYMP1-002 - Assay at 16 hr (AID 948). Note: potency is the fitted concentration of half-maximal effect. In outline: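 Acute cytotoxicity is scored as a concentration-dependent fall in intracellular ATP in a human lymphoblastoid line (LYMP1-002) after 16 hr compound exposure at 37 C, measured by luciferase luminescence.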
The nature of assay [9]: Cell Viability - LYMP2-001 (AID 921).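 Note: cells exposed to compound for 24 h at 37 °C; nearly all actives have a fitted effect of over 70% in size.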 Note: potency is the fitted concentration of half-maximal effect. In outline: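 qHTS, 1536-well; lymphoblastoid cells, 24 hr compound, 37 C; ATP by CellTiter-Glo, 30 min RT; luminescence; Hill-fit AC50.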
The nature of assay [10]: MultiTox-Fluor Cytotoxicity Assay - LYMP1-001 - Live Cells (AID 947).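 Note: 0% = DMSO only and full inhibition = tetraoctylammonium bromide control.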
The nature of assay [11]: Confirmation and Secondary Assay for Modulators of Hemoglobin Beta Chain Splicing at IVS2 654 locus (AID 910).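 Note: HeLa cells stably carrying EGFP split by mutant beta-globin IVS2-654 intron; per-well total GFP intensity by laser scanning cytometry after 2-day treatment; % of control where 0% means no effect.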 In outline:
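Readout: per-well total peak green fluorescence (488 nm ex, 500–520 nm em) from objects 5–250 µm, reflecting correct splicing of an EGFP-654 reporter. Compounds were applied for 2 days at 37 °C to overnight-plated HeLa EGFP-654 cells; controls were DMSO and 500 nM IVS2-654 PNA.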

Assay [12] is described as follows: Confirmation and Secondary Assay for Modulators of Hemoglobin Beta Chain Splicing at IVS2 705 locus (AID 930).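 Note: HeLa cells stably expressing the EGFP-705 splicing reporter; GFP fluorescence per well restored by corrected splicing of the IVS2-705 intron in EGFP; % of control where 0% means no effect.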 The essentials:
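First, HeLa EGFP-705 cells are seeded at 500/well in Optimem with 2% FCS and left overnight. Next, compound or DMSO is added for 2 days. Finally wells are laser-scanned and total peak GFP intensity scored.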

For assay [13], the target named is Guanine nucleotide-binding protein G(i) subunit alpha-1 (Homo sapiens) (UniProt P63096). As to the kind of experiment: qHTS Assay for Inhibitors of RGS12 GoLoco Motif Activity (Green Fluorophore) (AID 879).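 Note: 0% = labeled peptide with Gαi1 and full inhibition = labeled peptide alone without protein; negative values mean loss of peptide binding seen as reduced polarization.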 The essentials:
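A drop in FITC polarization marked displacement of the FITC-tagged RGS12 GoLoco peptide (10 nM) from Gαi1 (50 nM). Compounds were incubated 10 min at room temperature in Tris pH 7.5 buffer containing 150 mM NaCl, 0.1 mM GDP and 0.05% NP40; unlabeled peptide titration served as control.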

Assay [14] concerns the target Pyruvate kinase (Leishmania mexicana) (UniProt Q27686). As to the kind of experiment: qHTS Validation Assay for Inhibitors of Leishmania Mexicana Pyruvate Kinase (AID 945).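 Note: 0% = DMSO only neutral control wells.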 In outline:
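qHTS eight-point titrations against 0.2 nM LmPYK (E451W) in imidazole buffer pH 7.2 with 0.5 mM PEP, 0.1 mM ADP; 1 h, room temperature. Readout: PKLight luminescence, normalized to neutral DMSO wells.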

The target in assay [15] is Muscarinic acetylcholine receptor M1 (Rattus norvegicus) (UniProt P08482). Briefly: qHTS Assay for Antagonists of Acetylcholine Muscarinic M1 Receptor: Kinetic Measurement of Intracellular Calcium Response (AID 943).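 Note: Fluo-4 calcium signal as peak divided by basal fluorescence over 4 min; nearly all actives have a fitted effect of over 75% in size.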 In outline:
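Antagonism is measured as inhibition of the carbachol-evoked calcium rise in CHO cells transfected with rat M1. Cells are dye-loaded, exposed to compound for 10 min, then stimulated with 100 nM carbachol (EC80).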

For assay [16] the target is unchanged. As to the kind of experiment: qHTS Assay for Antagonists of Acetylcholine Muscarinic M1 Receptor: Measurement of IP-One Response (AID 944). Note: nearly all actives have a fitted effect of over 75% in size. In outline:
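Antagonist mode with rat M1 receptor transfected into CHO cells. Compound is added first for 10 min, carbachol at its EC80 follows for 30 min, and lysis reagents then allow TR-FRET detection of accumulated IP1.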

Assay [17] deals with Cytochrome P450 2C19 (Homo sapiens) (UniProt P33261). As to the kind of experiment: qHTS Assay for Inhibitors and Substrates of Cytochrome P450 2C19 (AID 899). Note: potency is the fitted concentration of half-maximal effect; nearly all actives have a fitted effect of over 60% in size. The settings on record: recombinant CYP2C19, luciferin-H EGE luminescence. In outline:
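Luminescence readout of luciferin formed from 10uM Luciferin-H EGE (KM level) by 5 nM CYP2C19 in 50mM KPO4. 60 min NADPH-driven reaction at 37C after 10 min compound preincubation; data scaled to 57uM ketoconazole inhibition.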

The nature of assay [18]: qHTS Assay for Identification of Small Molecule Agonists for Hypoxia Response Element Signaling Pathway (AID 914; active = well fitted activation curve with a large enough effect in the signal ratio, with a control signal flat, not every such curve was filed as active; the % refers to the signal ratio; note: % of control where 0% means no effect). The note with it: ME-180 (cervical carcinoma) HRE-bla reporter, beta-lactamase ratio, CoCl2, 17 h; active compounds read high. In outline: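 Positive modulation of EC50 CoCl2-induced hypoxia response element signaling is measured in ME-180 cells with a beta-lactamase reporter. Compounds are titrated, incubation runs 17 hours, and %Activity derives from the blue/green ratio.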

Structures are written as SMILES. A number with no mark means an inactive call. Inconclusive results are not listed. Activity calls are given as the source filed them. Unless noted, calls come from the whole dose curve; as a rule, active = well fitted curve in the direction sought with a large enough effect; inconclusive = small, poorly fitted or top-dose-only effect, or another doubt; inactive = no such curve, though single readings can be large; an effect the other way counts as inactive or inconclusive.

Pyruvate kinase (Leishmania mexicana), sequence (Q27686 2-499 E452W): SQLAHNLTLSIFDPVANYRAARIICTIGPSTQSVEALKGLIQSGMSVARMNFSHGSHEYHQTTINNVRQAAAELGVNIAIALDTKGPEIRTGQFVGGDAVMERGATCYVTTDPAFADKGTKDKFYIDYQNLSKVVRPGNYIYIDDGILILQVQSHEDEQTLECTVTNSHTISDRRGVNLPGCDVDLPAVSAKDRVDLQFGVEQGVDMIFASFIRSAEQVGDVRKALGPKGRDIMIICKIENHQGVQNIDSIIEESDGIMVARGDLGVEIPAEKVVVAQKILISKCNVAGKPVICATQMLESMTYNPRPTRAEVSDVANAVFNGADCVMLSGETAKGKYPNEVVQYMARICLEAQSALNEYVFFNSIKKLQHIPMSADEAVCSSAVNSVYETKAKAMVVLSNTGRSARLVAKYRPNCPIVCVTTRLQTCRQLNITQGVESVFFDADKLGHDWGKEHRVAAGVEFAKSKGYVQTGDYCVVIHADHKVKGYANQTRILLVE
Muscarinic acetylcholine receptor M1 (Rattus norvegicus), sequence (P08482 whole entry, looked up): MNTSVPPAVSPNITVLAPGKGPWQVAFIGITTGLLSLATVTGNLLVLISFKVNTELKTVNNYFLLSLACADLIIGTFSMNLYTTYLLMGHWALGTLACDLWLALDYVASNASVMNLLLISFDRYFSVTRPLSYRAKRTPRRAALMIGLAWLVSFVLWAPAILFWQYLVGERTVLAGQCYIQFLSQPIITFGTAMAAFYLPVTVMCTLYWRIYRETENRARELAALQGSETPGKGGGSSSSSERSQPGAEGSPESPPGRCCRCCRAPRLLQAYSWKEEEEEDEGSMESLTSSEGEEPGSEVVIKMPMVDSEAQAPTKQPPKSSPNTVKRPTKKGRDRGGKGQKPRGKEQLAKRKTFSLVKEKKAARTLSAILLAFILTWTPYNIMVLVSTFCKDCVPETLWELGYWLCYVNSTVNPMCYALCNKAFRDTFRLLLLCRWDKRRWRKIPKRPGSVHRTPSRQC
Guanine nucleotide-binding protein G(i) subunit alpha-1 (Homo sapiens), sequence (P63096 whole entry, looked up): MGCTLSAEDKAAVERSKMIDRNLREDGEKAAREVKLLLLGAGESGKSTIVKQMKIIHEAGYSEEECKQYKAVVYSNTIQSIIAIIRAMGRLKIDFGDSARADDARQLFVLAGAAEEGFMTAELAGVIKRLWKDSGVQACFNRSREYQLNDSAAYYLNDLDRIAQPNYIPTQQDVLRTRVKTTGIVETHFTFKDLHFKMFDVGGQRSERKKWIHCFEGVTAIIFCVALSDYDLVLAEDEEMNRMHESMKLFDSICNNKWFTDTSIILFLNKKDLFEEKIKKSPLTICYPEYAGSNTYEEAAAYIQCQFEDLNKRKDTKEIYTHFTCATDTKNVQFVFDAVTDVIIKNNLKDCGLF
Cytochrome P450 2C19 (Homo sapiens), sequence (P33261 whole entry, looked up): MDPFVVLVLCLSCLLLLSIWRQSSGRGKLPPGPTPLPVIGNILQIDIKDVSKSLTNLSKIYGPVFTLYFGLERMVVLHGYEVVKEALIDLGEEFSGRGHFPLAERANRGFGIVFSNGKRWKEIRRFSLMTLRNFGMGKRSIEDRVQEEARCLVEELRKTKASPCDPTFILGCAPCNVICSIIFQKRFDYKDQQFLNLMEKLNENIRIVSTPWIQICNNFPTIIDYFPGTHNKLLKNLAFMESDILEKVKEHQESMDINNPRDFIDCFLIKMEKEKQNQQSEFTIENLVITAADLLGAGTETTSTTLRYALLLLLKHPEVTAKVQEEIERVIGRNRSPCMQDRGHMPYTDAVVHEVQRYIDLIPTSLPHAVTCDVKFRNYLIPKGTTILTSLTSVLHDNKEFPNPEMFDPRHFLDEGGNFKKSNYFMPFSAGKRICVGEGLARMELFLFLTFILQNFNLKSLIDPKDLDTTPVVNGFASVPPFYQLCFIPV

As for `CC/C=C\C/C=C\C/C=C\CCCCCCCC(=O)O`, the caspase-3 activation in assay [1] is 0.606%. The molecule was classed as inactive in assay [2], in assay [3] and in assay [4]. In assay [5], the Potency is 15.8 µM (active). Further, the Potency result in [6], in assay [7] and in assay [8] was “inactive” throughout.
`Cc1ncc[nH]1`: the caspase-3 activation in assay [1] was -0.913%. Besides, the result in assay [2], in assay [3], in assay [4] and in [10] was inactive. Besides, the Potency result in assay [5], in assay [9], in [7] and in [8] was “inactive” in each case.
As for `CC[C@H]1OC(=O)[C@H](C)[C@@H](O[C@H]2C[C@@](C)(OC)[C@@H](O)[C@H](C)O2)[C@H](C)[C@@H](O[C@@H]2O[C@H](C)C[C@H](N(C)C)[C@H]2O)[C@](C)(O)C[C@@H](C)CN(C)[C@H](C)[C@@H](O)[C@]1(C)O`, the caspase-3 activation in [1] is 0.727%. The result in assay [2], in [3], in assay [4] and in assay [10] was inactive. For the same molecule, the Potency result in [9], in [7] and in [8] was “inactive” throughout.
In the case of `C/C=C/C=C/C(=O)O`, the caspase-3 activation in assay [1] is -0.294%. The call in [2], in [3], in assay [4] and in [10] was inactive. The Potency entry in [5], in [9], in [7] and in assay [8] was “inactive” in each case.
`OCc1ccccc1`: the caspase-3 activation in assay [1] was -0.432%. Also, the outcome in assay [2], in assay [3], in assay [4] and in assay [10] was inactive. The Potency result in assay [5], in [9], in [7] and in assay [8] was “inactive” throughout.
With `CCCCC`, the caspase-3 activation in [1] was 2.68%. In addition, the result in assay [2], in [3], in assay [4] and in [10] was inactive. The Potency result in assay [5], in [9], in assay [7] and in assay [8] was “inactive” each time.
With `CC(C)O`, the caspase-3 activation in [1] is 1.95%. Moreover, the outcome in [2], in [3], in assay [4] and in [10] was inactive. In addition, the Potency entry in [5], in [9], in [7] and in [8] was “inactive” each time.
As for `COC(=O)c1ccccc1O`, the caspase-3 activation in assay [1] is 0.0886%. For the same molecule, the molecule was classed as inactive in assay [2], in assay [3], in [4] and in assay [10]. Further, the Potency entry in assay [5], in assay [9], in assay [7] and in assay [8] was “inactive” in each case.
As to `O=P(O)(O)O`, the caspase-3 activation in assay [1] is -0.448%. The molecule was classed as inactive in assay [2], in [3], in assay [4] and in assay [10]. In addition, the Potency result in assay [5], in [9], in [7] and in [8] was “inactive” each time.
Take `C[C@H](CCC(=O)O)[C@H]1CC[C@H]2[C@@H]3CC[C@@H]4C[C@H](O)CC[C@]4(C)[C@H]3C[C@H](O)[C@]12C`: the caspase-3 activation in assay [1] is -1.48%. Moreover, the molecule was classed as inactive in assay [2], in assay [3], in assay [4] and in [10]. Also, the Potency entry in assay [9], in [7] and in [8] was “inactive” throughout.
For `Oc1cccc(O)c1O`, in assay [1], the caspase-3 activation is 1.35%. Also, the molecule was classed as inactive in assay [2], in assay [3], in assay [4] and in [10]. The Potency entry in assay [5], in assay [9], in assay [7] and in assay [8] was “inactive” each time.
Regarding `O=c1n(CC2CO2)c(=O)n(CC2CO2)c(=O)n1CC1CO1` (configuration not stated), in assay [1], the caspase-3 activation was 3.19%. Besides, the result in assay [2], in assay [3], in [4] and in assay [10] was inactive. In assay [5], the Potency result is “inactive”. The Potency in [9] was 31.6 µM (active); in [8] it was 39.8 µM (active).
Regarding `Nc1ncnc2c1ncn2[C@H]1CC[C@@H](CO)O1`, the caspase-3 activation in assay [1] was 2.37%. For the same molecule, the result in assay [2], in assay [3], in [4] and in assay [10] was inactive. The Potency entry in assay [5], in assay [11], in assay [9], in assay [12], in [7] and in assay [8] was “inactive” in each case.
As to `CO`, in assay [1], the caspase-3 activation was -0.124%. Moreover, the call in assay [2], in assay [3], in [4] and in assay [10] was inactive. The Potency result in assay [5], in assay [9], in assay [7] and in assay [8] was “inactive” each time.
In the case of `O.O.O.O.O.O.O.O=S(=O)([O-])[O-].[Co+2]`, the caspase-3 activation in assay [1] is -1.13%. For the same molecule, the molecule was called inactive in assay [2], in assay [3], in assay [4] and in [10]. The Potency result in assay [5], in assay [7] and in [8] was “inactive” throughout.
With `CC1=CC(=O)NS(=O)(=O)O1`, the caspase-3 activation in assay [1] was -2.78%. Further, the molecule was called inactive in [2], in assay [3], in assay [4] and in assay [10]. The Potency result in assay [5], in assay [9], in [7] and in [8] was “inactive” throughout.
Regarding `Nc1ccc(N=Nc2ccccc2)c(N)n1`, the result in assay [2], in assay [4] and in [10] was inactive.
As to `C[C@H](CCC(=O)O)[C@H]1CC[C@H]2[C@@H]3[C@H](O)C[C@@H]4C[C@H](O)CC[C@]4(C)[C@H]3C[C@H](O)[C@]12C`, the call in assay [2], in [3], in assay [4] and in [10] was inactive.
As to `C=C1C(CCl)(CCl)C2(Cl)C(Cl)C(Cl)C1(Cl)C2(Cl)Cl` (configuration not stated), the molecule was called inactive in [3].
Consider `C[C@@](Cc1ccc(O)c(O)c1)(NN)C(=O)O`, for which the outcome in assay [13] and in assay [14] was inactive.
For `Cc1cc(C)c(NC(=O)C[C@H](CC(=O)O)c2cccc3ccccc23)c(C(=O)N2CCC3(CCCC3)CC2)c1`, the molecule was classed as inactive in assay [13], in assay [15], in assay [16] and in assay [14].
Turning to `Cc1cc(-c2ccc(N=Nc3ccc4c(S(=O)(=O)O)cc(S(=O)(=O)O)c(N)c4c3O)c(C)c2)ccc1N=Nc1ccc2c(S(=O)(=O)O)cc(S(=O)(=O)O)c(N)c2c1O`, in [17], the Potency is 0.199 µM (active).
As for `Cc1cccc(C)c1NC(=O)C1CCCCN1C` (configuration not stated), the activation in assay [18] is 5.97%.

(Values after PubChem BioAssay (NCATS).)
